According to PubChem BioAssay (NCI):
The panel holds about 79,000 compounds, 15% with a hit somewhere; the sample as a whole holds those more often. A number with no mark means an inactive call. The source made the active and inactive calls. No stated cut-off is given here; in the data, active means growth inhibition above about 70%; inactive means the rest.

Experiments:
[1] = NCI Yeast Anticancer Drug Screen. Data for the rad52 strain (AID 147);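 further: 0% = growth of vehicle-treated control cultures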; conditions: S. cerevisiae rad52 mutant growth inhibition, hits give high values
In short: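 Here a repair-compromised yeast strain receives each compound; its growth is then quantified and normalised to vehicle-only controls.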

[2] = NCI Yeast Anticancer Drug Screen. Data for the wt1 strain (AID 149);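 further: 0% = growth of vehicle-treated wt1 cultures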; conditions: S. cerevisiae wt1 strain (SPY 50644) growth inhibition, hits give high values
In short: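 Using yeast strain wt1, compound-induced growth inhibition was determined against vehicle-treated cultures.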

[3] = NCI Yeast Anticancer Drug Screen. Data for the rad50EPP+ strain (AID 151);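 further: 0% = growth of vehicle-treated control cultures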; conditions: S. cerevisiae rad50 mutant strain, hits give high values
In short: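 Read-out is yeast growth inhibition relative to vehicle; cells used were the rad50EPP+ strain.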

[4] = NCI Yeast Anticancer Drug Screen. Data for the mgt1 strain (AID 153); conditions: S. cerevisiae mgt1 mutant growth inhibition, hits give high values
In short: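 Measured: inhibition of mgt1 yeast growth by compound, normalized to vehicle-treated cultures.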

[5] = NCI Yeast Anticancer Drug Screen. Data for the rad50 strain (AID 155);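 further: 0% = growth of vehicle-only cultures of the same strain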; conditions: S. cerevisiae rad50 strain growth inhibition, hits give high values
In short: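 Relative growth inhibition (compound vs vehicle) was measured in yeast with a defined repair-gene alteration.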

[6] = NCI Yeast Anticancer Drug Screen. Data for the mec2-1 strain (AID 157); conditions: S. cerevisiae mec2-1 strain, hits give high values
In short: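 Using mec2-1 yeast: add compound, measure growth, express inhibition versus vehicle-treated cultures.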

[7] = NCI Yeast Anticancer Drug Screen. Data for the rad14 strain (AID 159);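 further: 0% = growth of vehicle-treated control cultures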; conditions: S. cerevisiae rad14 strain growth inhibition, hits give high values
In short: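 Screen for anticancer potential: a yeast strain altered in DNA damage repair is grown with compound, and reduced growth is quantified against vehicle controls.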

[8] = NCI Yeast Anticancer Drug Screen. Data for the sgs1 mgt1 strain (AID 161);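 further: 0% = growth of cultures given vehicle only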; conditions: S. cerevisiae sgs1 mgt1 strain, hits give high values
In short: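 This yeast growth screen uses a strain with defined DNA-repair lesions; compound-treated growth is compared with vehicle-treated growth.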

[9] = NCI Yeast Anticancer Drug Screen. Data for the CLN2oe strain (AID 163);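 further: 0% = growth of vehicle-only control cultures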; conditions: S. cerevisiae CLN2oe strain, hits give high values
In short: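 Whole-cell yeast growth assay. A strain engineered for altered cell-cycle control received compound, and inhibition relative to vehicle-treated cultures was recorded.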

[10] = NCI Yeast Anticancer Drug Screen. Data for the cln2 rad14 strain (AID 165);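 further: 0% = growth equal to vehicle treated cultures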; conditions: S. cerevisiae cln2 rad14 strain, hits give high values
In short: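 Yeast strain cln2 rad14, bearing defects in cell cycle control and DNA repair, serves as the test system; values reflect growth inhibition compared with vehicle.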

[11] = NCI Yeast Anticancer Drug Screen. Data for the bub3 strain (AID 167); conditions: S. cerevisiae bub3 mutant strain, hits give high values
In short: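 Screening used yeast with an engineered genetic alteration affecting cell cycle control. Compound-exposed cultures were compared with vehicle cultures, and reduced growth was taken as inhibition.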

[12] = NCI Yeast Anticancer Drug Screen. Data for the wt2 strain (AID 169);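 further: 0% = growth of vehicle-treated yeast cultures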; conditions: S. cerevisiae wt2 strain growth inhibition, hits give high values
In short: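 Treated yeast vs. vehicle-treated yeast: growth inhibition determined.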

[13] = NCI Yeast Anticancer Drug Screen. Data for the mlh1 strain (AID 171);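 further: 0% = growth of vehicle-treated control cultures of the same strain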; conditions: S. cerevisiae mlh1 strain growth inhibition, hits give high values
In short: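 A yeast strain with a defined genetic lesion serves as the test organism. Cultures receive compound or vehicle, and growth is measured.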

[14] = NCI Yeast Anticancer Drug Screen. Data for the sgs1 strain (AID 173);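 further: 0% = growth of vehicle-only control cultures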; conditions: S. cerevisiae sgs1 mutant, hits give high values
In short: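 A genetically defined yeast mutant is incubated with the test compound, and its growth is compared to that of the same strain given vehicle.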

[15] = NCI Yeast Anticancer Drug Screen. Data for the mlh1 rad18 strain (AID 175); conditions: S. cerevisiae mlh1 rad18 strain growth inhibition, hits give high values
In short: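 Steps: expose repair-defective yeast to compound; measure growth; express inhibition against vehicle-treated controls.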

[16] = NCI Yeast Anticancer Drug Screen. Data for the rad18 strain (AID 177); conditions: S. cerevisiae rad18 mutant growth inhibition, hits give high values
In short: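 Measured value is growth inhibition of a yeast strain bearing a DNA repair alteration, referenced to vehicle-treated cells.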

[17] = at 5.0 µM (retest, dose inferred, filed as 0.5)
[18] = at 50.0 µM (retest, dose inferred, filed as 5.0)

NC(=S)N1N=C2c3ccccc3CC[C@@H]2[C@@H]1c1ccccc1
growth inhibition ([1]; at 1.2 µM): -34%
growth inhibition ([1]; at 3.7 µM): -17%
growth inhibition ([1]; at 11.0 µM): -8%
growth inhibition ([1]; at 33.0 µM): 7%
growth inhibition ([1]; at 100.0 µM): 77% (active)
growth inhibition ([2]; at 1.2 µM): 11%
growth inhibition ([2]; at 3.7 µM): 2%
growth inhibition ([2]; at 11.0 µM): 2%
growth inhibition ([2]; at 33.0 µM): 9%
growth inhibition ([2]; at 100.0 µM): 67%
growth inhibition ([3]; at 1.2 µM): -31%
growth inhibition ([3]; at 3.7 µM): -36%
growth inhibition ([3]; at 11.0 µM): -49%
growth inhibition ([3]; at 33.0 µM): -40%
growth inhibition ([3]; at 100.0 µM): -23%
growth inhibition ([4]; at 1.2 µM): -17%
growth inhibition ([4]; at 3.7 µM): -29%
growth inhibition ([4]; at 11.0 µM): -19%
growth inhibition ([4]; at 33.0 µM): 15%
growth inhibition ([4]; at 100.0 µM): 88% (active)
growth inhibition ([5]; at 1.2 µM): -13%
growth inhibition ([5]; at 3.7 µM): -2%
growth inhibition [5, 17]: 35%
growth inhibition ([5]; at 11.0 µM): -1%
growth inhibition ([5]; at 33.0 µM): 15%
growth inhibition [5, 18]: 79% (active)
growth inhibition ([5]; at 50.0 µM): 75.6% (active)
growth inhibition ([5]; at 100.0 µM): 86% (active)
growth inhibition ([6]; at 1.2 µM): -10%
growth inhibition ([6]; at 3.7 µM): -13%
growth inhibition [6, 17]: -16%
growth inhibition ([6]; at 11.0 µM): -3%
growth inhibition ([6]; at 33.0 µM): 13%
growth inhibition [6, 18]: 77% (active)
growth inhibition ([6]; at 50.0 µM): 64.4%
growth inhibition ([6]; at 100.0 µM): 73% (active)
growth inhibition ([7]; at 1.2 µM): -36%
growth inhibition ([7]; at 3.7 µM): -33%
growth inhibition ([7]; at 11.0 µM): -25%
growth inhibition ([7]; at 33.0 µM): 2%
growth inhibition ([7]; at 100.0 µM): 84% (active)
growth inhibition [8, 17]: 8%
growth inhibition [8, 18]: 82% (active)
growth inhibition ([8]; at 50.0 µM): 83% (active)
growth inhibition ([9]; at 1.2 µM): -28%
growth inhibition ([9]; at 3.7 µM): -27%
growth inhibition ([9]; at 11.0 µM): -25%
growth inhibition ([9]; at 33.0 µM): -10%
growth inhibition ([9]; at 100.0 µM): 73% (active)
growth inhibition [10, 17]: -4%
growth inhibition [10, 18]: 55%
growth inhibition ([10]; at 50.0 µM): 67.2%
growth inhibition ([11]; at 1.2 µM): -4%
growth inhibition ([11]; at 3.7 µM): 11%
growth inhibition [11, 17]: 27%
growth inhibition ([11]; at 11.0 µM): -4%
growth inhibition ([11]; at 33.0 µM): 34%
growth inhibition [11, 18]: 86% (active)
growth inhibition ([11]; at 50.0 µM): 77.1% (active)
growth inhibition ([11]; at 100.0 µM): 90% (active)
growth inhibition ([12]; at 1.2 µM): -17%
growth inhibition ([12]; at 3.7 µM): -5%
growth inhibition ([12]; at 11.0 µM): -2%
growth inhibition ([12]; at 33.0 µM): 25%
growth inhibition ([12]; at 100.0 µM): 86% (active)
growth inhibition ([13]; at 1.2 µM): -31%
growth inhibition ([13]; at 3.7 µM): -25%
growth inhibition ([13]; at 11.0 µM): -8%
growth inhibition ([13]; at 33.0 µM): 23%
growth inhibition ([13]; at 100.0 µM): 88% (active)
growth inhibition ([14]; at 1.2 µM): 6%
growth inhibition ([14]; at 3.7 µM): 13%
growth inhibition ([14]; at 11.0 µM): 27%
growth inhibition ([14]; at 33.0 µM): 68%
growth inhibition ([14]; at 100.0 µM): 89% (active)
growth inhibition [15, 17]: -15%
growth inhibition [15, 18]: 81% (active)
growth inhibition ([15]; at 50.0 µM): 74.5% (active)
growth inhibition ([16]; at 1.2 µM): -25%
growth inhibition ([16]; at 3.7 µM): -21%
growth inhibition ([16]; at 11.0 µM): -11%
growth inhibition ([16]; at 33.0 µM): 14%
growth inhibition ([16]; at 100.0 µM): 66%

COC(=O)c1cnc(Cl)c([N+](=O)[O-])c1
growth inhibition ([1]; at 1.2 µM): 17%
growth inhibition ([1]; at 3.7 µM): 53%
growth inhibition ([1]; at 11.0 µM): 94% (active)
growth inhibition ([1]; at 33.0 µM): 98% (active)
growth inhibition ([1]; at 100.0 µM): 99% (active)
growth inhibition ([2]; at 1.2 µM): 6%
growth inhibition ([2]; at 3.7 µM): 15%
growth inhibition ([2]; at 11.0 µM): 82% (active)
growth inhibition ([2]; at 33.0 µM): 99% (active)
growth inhibition ([2]; at 100.0 µM): 99% (active)
growth inhibition ([3]; at 1.2 µM): 14%
growth inhibition ([3]; at 3.7 µM): 48%
growth inhibition ([3]; at 11.0 µM): 93% (active)
growth inhibition ([3]; at 33.0 µM): 98% (active)
growth inhibition ([3]; at 100.0 µM): 99% (active)
growth inhibition ([4]; at 1.2 µM): 2%
growth inhibition ([4]; at 3.7 µM): 23%
growth inhibition ([4]; at 11.0 µM): 92% (active)
growth inhibition ([4]; at 33.0 µM): 99% (active)
growth inhibition ([4]; at 100.0 µM): 99% (active)
growth inhibition ([5]; at 1.2 µM): 22%
growth inhibition ([5]; at 3.7 µM): 75% (active)
growth inhibition [5, 17]: 79% (active)
growth inhibition ([5]; at 11.0 µM): 97% (active)
growth inhibition ([5]; at 33.0 µM): 99% (active)
growth inhibition [5, 18]: 98% (active)
growth inhibition ([5]; at 50.0 µM): 99.5% (active)
growth inhibition ([5]; at 100.0 µM): 99% (active)
growth inhibition ([6]; at 1.2 µM): 5%
growth inhibition ([6]; at 3.7 µM): 10%
growth inhibition [6, 17]: 41%
growth inhibition ([6]; at 11.0 µM): 72% (active)
growth inhibition ([6]; at 33.0 µM): 98% (active)
growth inhibition [6, 18]: 99% (active)
growth inhibition ([6]; at 50.0 µM): 99.5% (active)
growth inhibition ([6]; at 100.0 µM): 99% (active)
growth inhibition ([7]; at 1.2 µM): 2%
growth inhibition ([7]; at 3.7 µM): 18%
growth inhibition ([7]; at 11.0 µM): 39%
growth inhibition ([7]; at 33.0 µM): 97% (active)
growth inhibition ([7]; at 100.0 µM): 99% (active)
growth inhibition [8, 17]: 47%
growth inhibition [8, 18]: 99% (active)
growth inhibition ([8]; at 50.0 µM): 99.3% (active)
growth inhibition ([9]; at 1.2 µM): 0%
growth inhibition ([9]; at 3.7 µM): 5%
growth inhibition ([9]; at 11.0 µM): 48%
growth inhibition ([9]; at 33.0 µM): 97% (active)
growth inhibition ([9]; at 100.0 µM): 99% (active)
growth inhibition [10, 17]: 2%
growth inhibition [10, 18]: 98% (active)
growth inhibition ([10]; at 50.0 µM): 94.8% (active)
growth inhibition ([11]; at 1.2 µM): 2%
growth inhibition ([11]; at 3.7 µM): 7%
growth inhibition [11, 17]: 24%
growth inhibition ([11]; at 11.0 µM): 85% (active)
growth inhibition ([11]; at 33.0 µM): 98% (active)
growth inhibition [11, 18]: 99% (active)
growth inhibition ([11]; at 50.0 µM): 98.9% (active)
growth inhibition ([11]; at 100.0 µM): 99% (active)
growth inhibition ([12]; at 1.2 µM): 4%
growth inhibition ([12]; at 3.7 µM): 20%
growth inhibition ([12]; at 11.0 µM): 88% (active)
growth inhibition ([12]; at 33.0 µM): 99% (active)
growth inhibition ([12]; at 100.0 µM): 99% (active)
growth inhibition ([13]; at 1.2 µM): 3%
growth inhibition ([13]; at 3.7 µM): 11%
growth inhibition ([13]; at 11.0 µM): 92% (active)
growth inhibition ([13]; at 33.0 µM): 99% (active)
growth inhibition ([13]; at 100.0 µM): 100% (active)
growth inhibition ([14]; at 1.2 µM): 5%
growth inhibition ([14]; at 3.7 µM): 20%
growth inhibition ([14]; at 11.0 µM): 88% (active)
growth inhibition ([14]; at 33.0 µM): 98% (active)
growth inhibition ([14]; at 100.0 µM): 99% (active)
growth inhibition [15, 17]: 72% (active)
growth inhibition [15, 18]: 98% (active)
growth inhibition ([15]; at 50.0 µM): 98.5% (active)
growth inhibition ([16]; at 1.2 µM): 4%
growth inhibition ([16]; at 3.7 µM): 29%
growth inhibition ([16]; at 11.0 µM): 95% (active)
growth inhibition ([16]; at 33.0 µM): 98% (active)
growth inhibition ([16]; at 100.0 µM): 99% (active)
